# Laboratory results reported in ChEMBL document CHEMBL3988442, “University of Dundee, Small-Polar-MMV Screening Library” (2021).
# For some of these results: Potency and affinity values are given separately.
# What was measured:
# [1] = biological target: T1, Methionyl-tRNA synthetase, putative (Leishmania donovani (strain BPK282A1)) (UniProt E9BF75); assay: Leishmania donovani Methionine tRNA synthetase (LdMetRS):v7. Dose response assay; format: functional; parameters: conc 80 nM, time 150 minutes
# T1 sequence (whole entry): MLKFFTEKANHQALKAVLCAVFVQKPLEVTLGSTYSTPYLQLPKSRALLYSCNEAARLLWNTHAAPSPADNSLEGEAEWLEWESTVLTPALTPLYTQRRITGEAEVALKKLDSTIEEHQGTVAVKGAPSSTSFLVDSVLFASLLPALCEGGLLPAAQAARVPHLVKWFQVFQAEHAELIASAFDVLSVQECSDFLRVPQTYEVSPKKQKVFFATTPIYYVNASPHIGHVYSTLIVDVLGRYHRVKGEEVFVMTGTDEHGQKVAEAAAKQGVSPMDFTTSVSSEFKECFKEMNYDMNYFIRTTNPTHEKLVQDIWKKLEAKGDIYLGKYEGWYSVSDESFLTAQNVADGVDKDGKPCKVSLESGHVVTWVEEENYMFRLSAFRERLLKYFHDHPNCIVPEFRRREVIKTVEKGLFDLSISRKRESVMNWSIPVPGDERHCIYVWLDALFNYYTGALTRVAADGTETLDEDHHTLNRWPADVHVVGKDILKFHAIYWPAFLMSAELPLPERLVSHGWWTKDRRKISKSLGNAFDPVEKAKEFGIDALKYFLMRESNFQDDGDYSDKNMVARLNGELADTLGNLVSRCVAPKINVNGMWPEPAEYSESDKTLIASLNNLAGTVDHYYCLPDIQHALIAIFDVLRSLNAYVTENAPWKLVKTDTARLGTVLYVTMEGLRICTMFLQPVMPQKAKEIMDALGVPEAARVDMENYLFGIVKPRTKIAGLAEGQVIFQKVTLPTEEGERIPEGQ
# [2] = biological target: Protein translocase subunit SecA (Escherichia coli (strain K12)) (UniProt P10408); assay: Assay to Identify E. coli SecA ATPase Inhibitors; format: functional; parameters: scale not given: direction of the effect not stated beside the values; conditions: 30 µM
# Sequence of Protein translocase subunit SecA (Escherichia coli (strain K12)) (P10408 whole entry): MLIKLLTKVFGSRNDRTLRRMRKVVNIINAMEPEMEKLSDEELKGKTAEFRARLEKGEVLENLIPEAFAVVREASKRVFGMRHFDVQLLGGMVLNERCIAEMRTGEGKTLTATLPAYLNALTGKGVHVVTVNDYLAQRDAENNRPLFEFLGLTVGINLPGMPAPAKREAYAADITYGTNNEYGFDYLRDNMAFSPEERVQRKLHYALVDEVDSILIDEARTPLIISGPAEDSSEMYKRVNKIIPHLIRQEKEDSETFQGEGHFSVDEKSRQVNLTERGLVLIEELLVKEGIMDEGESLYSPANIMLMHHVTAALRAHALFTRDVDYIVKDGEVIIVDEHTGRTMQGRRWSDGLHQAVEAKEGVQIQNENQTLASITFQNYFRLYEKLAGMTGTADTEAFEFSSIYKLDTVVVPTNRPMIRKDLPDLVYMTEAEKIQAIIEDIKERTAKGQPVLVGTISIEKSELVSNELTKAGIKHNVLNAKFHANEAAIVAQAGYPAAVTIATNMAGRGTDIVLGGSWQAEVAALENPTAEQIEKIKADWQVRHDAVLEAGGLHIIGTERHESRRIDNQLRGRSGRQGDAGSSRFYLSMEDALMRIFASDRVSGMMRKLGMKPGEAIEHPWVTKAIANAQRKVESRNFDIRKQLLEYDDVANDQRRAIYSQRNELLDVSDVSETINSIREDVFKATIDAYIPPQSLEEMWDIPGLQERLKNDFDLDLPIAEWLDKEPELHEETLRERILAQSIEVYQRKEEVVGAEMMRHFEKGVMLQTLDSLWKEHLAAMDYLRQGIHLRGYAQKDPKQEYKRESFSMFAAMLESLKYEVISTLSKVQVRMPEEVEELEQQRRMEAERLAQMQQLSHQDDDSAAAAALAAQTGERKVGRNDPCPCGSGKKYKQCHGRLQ
# [3] = biological target: T2, Ubiquitin-activating enzyme e1, putative (Leishmania donovani (strain BPK282A1)) (UniProt E9BSI1); assay: Leishmania donovani Ubiquitin Activating Enzyme (LdE1); format: functional; parameters: scale not given: direction of the effect not stated beside the values; conditions: 30 µM
# T2 sequence (whole entry): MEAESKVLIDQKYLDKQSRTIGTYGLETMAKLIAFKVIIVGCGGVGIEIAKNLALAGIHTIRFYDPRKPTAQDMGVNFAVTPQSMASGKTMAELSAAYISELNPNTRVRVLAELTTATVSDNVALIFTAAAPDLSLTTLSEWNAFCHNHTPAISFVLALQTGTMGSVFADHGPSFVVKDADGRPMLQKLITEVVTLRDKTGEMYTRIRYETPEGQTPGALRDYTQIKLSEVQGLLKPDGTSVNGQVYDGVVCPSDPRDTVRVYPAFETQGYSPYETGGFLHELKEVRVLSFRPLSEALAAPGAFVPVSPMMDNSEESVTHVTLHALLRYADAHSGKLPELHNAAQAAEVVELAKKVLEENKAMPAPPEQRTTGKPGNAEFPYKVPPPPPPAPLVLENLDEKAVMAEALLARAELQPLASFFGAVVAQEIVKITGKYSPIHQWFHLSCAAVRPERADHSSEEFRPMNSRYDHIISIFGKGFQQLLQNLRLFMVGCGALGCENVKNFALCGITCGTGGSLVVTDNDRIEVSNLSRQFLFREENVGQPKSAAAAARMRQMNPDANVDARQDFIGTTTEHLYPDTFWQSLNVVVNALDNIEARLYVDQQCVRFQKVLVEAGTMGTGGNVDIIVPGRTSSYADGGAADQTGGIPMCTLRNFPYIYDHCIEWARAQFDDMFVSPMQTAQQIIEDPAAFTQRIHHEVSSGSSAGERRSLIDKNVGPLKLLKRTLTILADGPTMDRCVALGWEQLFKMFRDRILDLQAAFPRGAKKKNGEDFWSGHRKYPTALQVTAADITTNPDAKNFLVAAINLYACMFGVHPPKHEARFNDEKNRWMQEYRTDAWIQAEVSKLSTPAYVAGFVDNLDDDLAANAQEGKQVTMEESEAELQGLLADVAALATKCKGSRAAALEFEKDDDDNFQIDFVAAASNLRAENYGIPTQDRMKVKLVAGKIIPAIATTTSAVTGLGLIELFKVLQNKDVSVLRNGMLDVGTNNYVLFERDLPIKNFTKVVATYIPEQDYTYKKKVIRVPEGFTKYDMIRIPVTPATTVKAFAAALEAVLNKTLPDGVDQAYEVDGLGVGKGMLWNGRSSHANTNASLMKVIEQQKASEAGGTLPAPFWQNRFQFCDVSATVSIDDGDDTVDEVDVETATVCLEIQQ
# [4] = biological target: AMP-activated protein kinase, AMPK (Homo sapiens) (UniProt P54646+O43741+P54619+Q9UGJ0+Q9Y478+Q13131+Q9UGI9); assay: AMP-dependent Kinase enzyme assay. An in vitro enzyme assay that detects ADP turnover that is directly proportional to AMPK activity. This uses naive AMPK that is activated during the assay with MK-8722; format: functional; parameters: scale not given: direction of the effect not stated beside the values; conditions: 30 µM
# [5] = biological target: Sialic acid-binding Ig-like lectin 9 (Homo sapiens) (UniProt Q9Y336); assay: Hs-Siglec9 ALPHAscreen SOP 20170721; parameters: scale not given: direction of the effect not stated beside the values; conditions: 10 µM
# Sequence of Sialic acid-binding Ig-like lectin 9 (Homo sapiens) (Q9Y336 whole entry): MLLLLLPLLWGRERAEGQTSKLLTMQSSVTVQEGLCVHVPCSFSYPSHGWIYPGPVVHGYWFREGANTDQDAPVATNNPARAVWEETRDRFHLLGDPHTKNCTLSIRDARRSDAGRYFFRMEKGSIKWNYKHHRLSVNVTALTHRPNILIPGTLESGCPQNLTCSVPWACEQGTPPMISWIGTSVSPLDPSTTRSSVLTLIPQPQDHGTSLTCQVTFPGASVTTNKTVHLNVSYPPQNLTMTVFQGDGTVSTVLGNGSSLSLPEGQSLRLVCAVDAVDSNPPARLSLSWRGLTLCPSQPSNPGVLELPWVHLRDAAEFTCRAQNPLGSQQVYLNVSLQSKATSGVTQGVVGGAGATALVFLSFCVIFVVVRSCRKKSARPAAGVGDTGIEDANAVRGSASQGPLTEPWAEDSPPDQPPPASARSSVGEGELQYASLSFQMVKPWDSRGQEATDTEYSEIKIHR
# [6] = test system: Trypanosoma cruzi; assay: Trypanosoma cruzi phosphomannomutase and mannose-1-phosphate guanylyltransferase assay; format: functional; parameters: scale not given: direction of the effect not stated beside the values; conditions: 10 µM
# [7] = biological target: T3, Arginase-2, mitochondrial (Homo sapiens) (UniProt P78540); assay: in vitro enzyme assay to detect the production of urea directly proportional to the activity of Arginase II; format: functional; parameters: scale not given: in the data most compounds retested in dose-response had high values
# T3 sequence (whole entry): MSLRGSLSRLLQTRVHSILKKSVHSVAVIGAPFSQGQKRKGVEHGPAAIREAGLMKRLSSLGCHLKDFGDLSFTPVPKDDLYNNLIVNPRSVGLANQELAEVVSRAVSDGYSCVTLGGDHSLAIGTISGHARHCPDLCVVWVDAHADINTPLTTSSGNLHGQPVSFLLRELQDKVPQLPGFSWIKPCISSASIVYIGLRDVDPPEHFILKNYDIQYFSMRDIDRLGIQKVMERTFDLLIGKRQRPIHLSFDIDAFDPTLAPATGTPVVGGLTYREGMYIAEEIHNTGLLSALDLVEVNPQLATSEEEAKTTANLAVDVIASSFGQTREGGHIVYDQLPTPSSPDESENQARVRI
# [8] = biological target: T4, Proteasome subunit beta (Trypanosoma cruzi) (UniProt O96673); assay: Trypanosoma cruzi proteasome chymotrypsin-like activity (TcProtChymo) assay.; format: functional; parameters: scale not given: in the data most compounds retested in dose-response had high values; conditions: 9.37 µM
# T4 sequence (whole entry): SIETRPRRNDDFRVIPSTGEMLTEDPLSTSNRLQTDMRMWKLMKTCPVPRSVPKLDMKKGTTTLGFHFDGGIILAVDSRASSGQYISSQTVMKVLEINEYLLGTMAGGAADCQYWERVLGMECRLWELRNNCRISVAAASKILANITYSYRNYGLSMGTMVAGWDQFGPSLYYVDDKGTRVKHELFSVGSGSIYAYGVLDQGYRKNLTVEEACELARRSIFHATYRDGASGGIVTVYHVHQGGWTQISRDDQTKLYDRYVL
# [9] = species: Homo sapiens; assay: To identify inhibition of the IFN signalling (Jak-Stat) pathway via expression of an eGFP reporter gene under the control of an IFN-stimulated response element (ISRE) containing MxA promoter.; format: functional; parameters: scale not given: direction of the effect not stated beside the values; conditions: 30 µM
# [10] = biological target: T5, Tyrosyl-tRNA synthetase, putative (Trypanosoma cruzi (strain CL Brener)) (UniProt Q4DSP6); assay: Trypanosoma cruzi tyrosyl tRNA synthetase (TcYRS) _High Tyrosine SOP; format: functional; parameters: scale not given: in the data most compounds retested in dose-response had high values; conditions: 30 µM
# T5 sequence (whole entry): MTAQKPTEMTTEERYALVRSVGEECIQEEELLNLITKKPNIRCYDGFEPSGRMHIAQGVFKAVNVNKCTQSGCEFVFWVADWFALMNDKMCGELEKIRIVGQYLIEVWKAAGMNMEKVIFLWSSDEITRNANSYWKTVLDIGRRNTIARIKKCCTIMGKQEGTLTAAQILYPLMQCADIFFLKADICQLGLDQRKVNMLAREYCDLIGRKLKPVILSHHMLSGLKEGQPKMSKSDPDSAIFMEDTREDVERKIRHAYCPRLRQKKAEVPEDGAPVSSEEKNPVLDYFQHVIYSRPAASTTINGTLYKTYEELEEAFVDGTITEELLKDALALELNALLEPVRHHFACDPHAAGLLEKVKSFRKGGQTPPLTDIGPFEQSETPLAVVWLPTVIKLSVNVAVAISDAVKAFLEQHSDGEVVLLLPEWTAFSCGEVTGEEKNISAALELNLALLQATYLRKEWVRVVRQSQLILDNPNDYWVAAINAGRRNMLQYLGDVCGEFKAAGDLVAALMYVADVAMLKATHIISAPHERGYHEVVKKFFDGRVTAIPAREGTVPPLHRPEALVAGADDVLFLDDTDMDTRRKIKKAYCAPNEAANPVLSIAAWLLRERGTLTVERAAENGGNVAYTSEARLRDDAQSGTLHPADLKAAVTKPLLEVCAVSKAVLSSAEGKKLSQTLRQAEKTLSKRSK
# [11] = biological target: T5, Tyrosyl-tRNA synthetase, putative (Trypanosoma cruzi (strain CL Brener)); assay: Trypanosoma cruzi tyrosyl tRNA synthetase (TcYRS) SOP; format: functional; parameters: scale not given: direction of the effect not stated beside the values; conditions: 30 µM
# [12] = biological target: Chromo domain-containing protein 1 (Saccharomyces cerevisiae (strain ATCC 204508 / S288c) (Baker's yeast)) (UniProt P32657); assay: ScCHD-1 Enzyme Inhibition Assay; format: functional; parameters: scale not given: in the data most compounds retested in dose-response had high values; conditions: 30 µM
# Sequence of Chromo domain-containing protein 1 (Saccharomyces cerevisiae (strain ATCC 204508 / S288c) (Baker's yeast)) (P32657 whole entry, the tested form may be a part): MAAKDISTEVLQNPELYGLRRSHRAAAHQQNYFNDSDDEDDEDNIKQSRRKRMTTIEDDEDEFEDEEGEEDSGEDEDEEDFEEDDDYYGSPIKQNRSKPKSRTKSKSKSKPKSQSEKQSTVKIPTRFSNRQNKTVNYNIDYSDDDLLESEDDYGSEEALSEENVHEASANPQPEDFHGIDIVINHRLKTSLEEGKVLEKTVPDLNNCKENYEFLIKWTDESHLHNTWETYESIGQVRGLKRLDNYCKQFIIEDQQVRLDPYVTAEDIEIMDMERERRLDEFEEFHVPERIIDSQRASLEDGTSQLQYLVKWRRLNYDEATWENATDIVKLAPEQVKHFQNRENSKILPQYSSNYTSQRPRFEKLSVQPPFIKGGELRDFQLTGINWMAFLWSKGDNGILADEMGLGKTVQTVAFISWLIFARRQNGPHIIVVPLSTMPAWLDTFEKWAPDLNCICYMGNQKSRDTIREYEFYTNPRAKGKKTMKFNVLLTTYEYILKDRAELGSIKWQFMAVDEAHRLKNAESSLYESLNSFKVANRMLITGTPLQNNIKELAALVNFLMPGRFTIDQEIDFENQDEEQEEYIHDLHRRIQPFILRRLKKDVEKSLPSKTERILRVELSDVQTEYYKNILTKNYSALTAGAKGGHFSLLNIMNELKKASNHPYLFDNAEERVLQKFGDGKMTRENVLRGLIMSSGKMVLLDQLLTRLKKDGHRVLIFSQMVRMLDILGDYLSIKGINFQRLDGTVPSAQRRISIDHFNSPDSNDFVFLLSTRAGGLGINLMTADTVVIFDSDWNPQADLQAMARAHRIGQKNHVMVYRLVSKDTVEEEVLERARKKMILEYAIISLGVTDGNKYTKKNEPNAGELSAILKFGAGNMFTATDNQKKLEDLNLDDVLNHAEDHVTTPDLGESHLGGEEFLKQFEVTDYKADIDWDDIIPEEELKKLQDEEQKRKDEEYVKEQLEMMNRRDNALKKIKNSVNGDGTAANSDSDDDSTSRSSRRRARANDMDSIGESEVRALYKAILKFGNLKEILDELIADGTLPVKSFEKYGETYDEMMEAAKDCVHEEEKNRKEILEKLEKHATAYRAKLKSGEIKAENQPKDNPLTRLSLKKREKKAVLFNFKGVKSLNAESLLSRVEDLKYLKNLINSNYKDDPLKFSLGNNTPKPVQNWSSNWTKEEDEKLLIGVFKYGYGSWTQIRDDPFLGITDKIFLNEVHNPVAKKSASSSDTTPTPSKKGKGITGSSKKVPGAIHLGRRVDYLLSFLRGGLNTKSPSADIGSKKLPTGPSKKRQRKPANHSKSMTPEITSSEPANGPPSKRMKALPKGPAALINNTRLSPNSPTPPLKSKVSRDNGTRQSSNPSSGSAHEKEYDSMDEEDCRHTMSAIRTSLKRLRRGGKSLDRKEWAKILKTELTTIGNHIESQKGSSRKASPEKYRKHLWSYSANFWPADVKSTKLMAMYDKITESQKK
compound,measurement,setting,value
Fc1cccc(N2C[C@H]3CCN(c4cccnc4)C[C@H]3C2)c1,PXC50,[1]; MAX_EFFECT 35.84229391,< 4
same,PXC50,[1]; MAX_EFFECT 42.57425743,< 4
same,PXC50,[1]; MAX_EFFECT 45.65217391,< 4
same,Percent Effect,[2],-5.24%
same,Percent Effect,[3],-27%
same,Percent Effect,[4],0.0628%
same,Percent Effect,[5],-4.58%
same,Percent Effect,[6],-1.95%
same,Percent Effect,[7]; 33.3 µM,-1.67%
same,Percent Effect,[8],9.38%
same,Percent Effect,[9],31.8%
same,Percent Effect,[10],23.8%
same,Percent Effect,[11],25.6%
same,Percent Effect,[12],3.63%
CC(C)c1nc2c(n1C)CCN(Cc1nc(-c3cccnc3)no1)C2,PXC50,"[1]; BOTTOM 2.671185226, HILLSLOPE 0.615272847, MAX_EFFECT 58.33333333, TOP 100.0",4.04
same,PXC50,[1]; MAX_EFFECT 45.45454545,< 4
same,PXC50,[1]; MAX_EFFECT 45.58058925,< 4
same,PXC50,[1]; MAX_EFFECT 47.65100671,< 4
same,PXC50,[1]; MAX_EFFECT 48.17658349,< 4
CCn1cnnc1CNc1nc(C)nc2scc(CC(C)C)c12,PXC50,[1]; MAX_EFFECT 12.79373368,< 4
same,PXC50,[1]; MAX_EFFECT 13.05483029,< 4
same,Percent Effect,[4],-1.1%
Cc1cc(C(=O)N2C[C@@H](C(=O)O)[C@H](c3ccccc3C)C2)c(C)o1,Percent Effect,[2],-6.29%
same,Percent Effect,[3],2.7%
same,Percent Effect,[4],4.96%
same,Percent Effect,[5],-6.42%
same,Percent Effect,[6],-7.92%
same,Percent Effect,[7]; 30 µM,4.87%
same,Percent Effect,[7]; 33.3 µM,-2.23%
same,Percent Effect,[8],11.2%
same,Percent Effect,[9],18.7%
same,Percent Effect,[10],1.07%
same,Percent Effect,[11],3.7%
same,Percent Effect,[12],-4.1%
OC(CN(Cc1ccccc1)Cc1ccncc1)c1cccs1 (stereo not drawn),Percent Effect,[2],3.55%
same,Percent Effect,[3],2.7%
same,Percent Effect,[4],-2.19%
same,Percent Effect,[5],5.24%
same,Percent Effect,[6],4.79%
same,Percent Effect,[7]; 30 µM,5.95%
same,Percent Effect,[7]; 33.3 µM,25.1%
same,Percent Effect,[8],10.2%
same,Percent Effect,[9],5.3%
same,Percent Effect,[10],1.07%
same,Percent Effect,[11],6.17%
same,Percent Effect,[12],-8.61%
CC(=O)NC(C)CC(=O)NCc1cccnc1Oc1ccccc1C (stereo not drawn),Percent Effect,[2],-2.11%
same,Percent Effect,[3],9.72%
same,Percent Effect,[4],-0.172%
same,Percent Effect,[5],-2.33%
same,Percent Effect,[6],-1.26%
same,Percent Effect,[7]; 30 µM,1.62%
same,Percent Effect,[7]; 33.3 µM,6.18%
same,Percent Effect,[8],11.6%
same,Percent Effect,[9],-9.66%
same,Percent Effect,[10],8.42%
same,Percent Effect,[11],12.8%
same,Percent Effect,[12],-3.08%
